Source: PubChem BioAssay (NCI)
The panel holds about 83,000 compounds, 20% with a hit somewhere; the sample as a whole holds those more often.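 Each cell line was grown in a 96-well plate and treated with one concentration of compound for 48 hours. Values below 10 were considered active.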 Unmarked numbers belong to inactive results. The source made the active and inactive calls.

Columns and labels:
Assay in all cases: NCI-60 one-dose screen, 48 h (100 = growth as untreated, 0 = no growth, -100 = all killed)
[1] = test system: NCI-H23 lung; details: 10 µM unless noted
[2] = test system: NCI-H226 lung; details: 10 µM unless noted
[3] = test system: NCI-H322M lung; details: 10 µM unless noted
[4] = test system: HOP-62 NSCLC; details: 10 µM unless noted
[5] = test system: NCI-H460 lung; details: 10 µM unless noted
[6] = test system: HOP-92 NSCLC; details: 10 µM
[7] = test system: NCI-H522 lung; details: 10 µM unless noted
[8] = test system: A549/ATCC NSCLC; details: 10 µM unless noted
[9] = test system: 786-0 renal; details: 10 µM unless noted
[10] = test system: COLO 205 colon; details: 10 µM unless noted

## O=C1[C@H]2Cc3c([nH]c4ccccc34)[C@@H](c3c(Cl)cccc3Cl)N2C(=O)CN1C1CCN(CC2CCCCC2)CC1
[1]
  growth: 94.5%
[2]
  growth: 86.1%
[3]
  growth: 94.7%
[4]
  growth: 93.3%
[5]
  growth: 63.6%
[6]
  growth: 54.9%
[7]
  growth: 101%
[8]
  growth: 94.3%
[9]
  growth: 83.2%
[10]
  growth: 105%

## COc1ccc(-c2cc(-c3ccc(Cl)cc3)c(C#N)c(=O)n2Cc2ccc(C(=O)O)cc2)cc1
[1]
  growth: 85.9%
[2]
  growth: 100%
[3]
  growth: 95.5%
[4]
  growth: 78.6%
[5]
  growth: 92.4%
[6]
  growth: 98.3%
[7]
  growth: 28.5%
[8]
  growth: 108%
[9]
  growth: 108%
[10]
  growth: 109%

## CN1CCN(c2ccc(/C=N/Nc3nc4ccccc4c(=O)n3-c3ccccc3)cc2)CC1
[1]
  growth: 103%
[2]
  growth: 101%
[3]
  growth: 103%
[4]
  growth: 96.2%
[5]
  growth: 109%
[6]
  growth: 102%
[7]
  growth: 93%
[8]
  growth: 103%
[9]
  growth: 91.6%
[10]
  growth: 103%

## COc1ccc(-n2c(/C=C3\C(=O)Nc4ccccc43)ccc2CO)cc1
[1]
  growth: 104%
[2]
  growth: 95.3%
[3]
  growth: 104%
[4]
  growth: 95.1%
[5]
  growth: 113%
[6]
  growth: 91.5%
[7]
  growth: 89.6%
[8]
  growth: 97%
[9]
  growth: 99.1%
[10]
  growth: 114%

## COc1cc(Cn2cc3c(c2)-c2onc(CN4CCOCC4)c2CC3)cc(OC)c1OC
[1]
  growth: 94.6%
[2]
  growth: 87.1%
[3]
  growth: 100%
[4]
  growth: 95.6%
[5]
  growth: 111%
[6]
  growth: 89.7%
[7]
  growth: 86%
[8]
  growth: 101%
[9]
  growth: 100%
[10]
  growth: 114%

## COc1ccc(Cn2cc3c(c2-c2cc(OC)c(OC)c(OC)c2)CCc2c(CN4CCOCC4)noc2-3)cc1
[1]
  growth: 9.12% (active)
[2]
  growth: 57.9%
[3]
  growth: 52.7%
[4]
  growth: 45%
[5]
  growth: 8.85% (active)
[6]
  growth: 100%
[7]
  growth: 12.3%
[8]
  growth: 32.9%
[9]
  growth: 55.4%
[10]
  growth: 14.9%

## CCCCNNC(=O)c1ccc(-c2cccc(F)c2F)cc1
[1]
  growth: 38.1%
[2]
  growth: 39.5%
[3]
  growth: 42.4%
[4]
  growth: 28.5%
[5]
  growth: 30%
[6]
  growth: -3.72% (active)
[7]
  growth: 4.69% (active)
[8]
  growth: 34.2%
[9]
  growth: 50.8%
[10]
  growth: 4.96% (active)

## O=S(=O)(NCCCNc1nccc(-c2[nH]c(-c3ccccc3)nc2-c2ccc(Cl)c(O)c2)n1)c1cccc2ccccc12
[1]
  growth: 30.6%
[2]
  growth: 32.9%
[3]
  growth: 50.9%
[4]
  growth: 30.9%
[5]
  growth: 15.5%
[6]
  growth: 51.4%
[7]
  growth: 25.2%
[8]
  growth: 26.5%
[9]
  growth: 47.9%
[10]
  growth: 93.8%

## CC1(C)CC[C@]23CC[C@]4(C)[C@H](CC[C@@H]5[C@@]6(C)CCCN(CO)C(C)(C)[C@@H]6CC[C@]54C)[C@H]2[C@H]1OC3
[1]
  growth: 86.4%
[2]
  growth: 94.8%
[3]
  growth: 71.9%
[4]
  growth: 98.9%
[5]
  growth: 1.75% (active)
[6]
  growth: 77.5%
[7]
  growth: 94.9%
[8]
  growth: 76.8%
[9]
  growth: 83.8%
[10]
  growth: 0.57% (active)

## O=C(CCC(=O)N1CCOCC1)OCCCCCCSc1ccc([N+](=O)[O-])c2nonc12
[1]
  growth: -60.7% (active)
[2]
  growth: -20.7% (active)
[3]
  growth: 45.6%
[4]
  growth: 38.1%
[5]
  growth: -13.6% (active)
[6]
  growth: -14.3% (active)
[7]
  growth: -61.2% (active)
[8]
  growth: 29.8%
[9]
  growth: -20.7% (active)
[10]
  growth: -56.7% (active)

## CCOC(=O)C1=NNC(c2ccc(Cl)cc2)C1C(=O)N1C(=S)NC(=O)C1CC(C)C (stereo not given)
[1]
  growth: 99.3%
[2]
  growth: 92%
[3]
  growth: 94.7%
[4]
  growth: 92.8%
[5]
  growth: 105%
[6]
  growth: 90.2%
[7]
  growth: 88.4%
[8]
  growth: 110%
[9]
  growth: 108%
[10]
  growth: 109%

## Cc1ccc(-n2c(/C=C3\C(=O)Nc4ccccc43)ccc2CO)cc1
[1]
  growth: 80.6%
[2]
  growth: 88.2%
[3]
  growth: 103%
[4]
  growth: 72.8%
[5]
  growth: 80.3%
[6]
  growth: 84.5%
[7]
  growth: 73.6%
[8]
  growth: 71.3%
[9]
  growth: 101%
[10]
  growth: 91.5%

## COc1cc(/C=C/C(=O)c2ccc(NC(=O)CSc3nnc(-c4ccc(-c5nc6ccc(Cl)cc6[nH]5)cc4)o3)cc2)cc(OC)c1OC
[1]
  growth: 101%
[2]
  growth: 104%
[3]
  growth: 99.6%
[4]
  growth: 89.8%
[5]
  growth: 98.7%
[6]
  growth: 115%
[7]
  growth: 76.1%
[8]
  growth: 99.5%
[9]
  growth: 109%
[10]
  growth: 106%

## COc1cc(Nc2c(C#N)cnn3cc(-c4cnn(CC(C)(C)O)c4)cc23)ccc1Cl
[1]
  growth: 41.4%
[2]
  growth: 42.1%
[3]
  growth: 41.9%
[4]
  growth: 45.6%
[5]
  growth: 59.7%
[6]
  growth: 58.1%
[7]
  growth: 15%
[8]
  growth: 52.4%
[9]
  growth: 34.7%
[10]
  growth: 75.9%

## O=C(Cn1cc(-c2ccccc2)nn1)Nc1nc(-c2ccc(Cl)cc2)cs1
[1]
  growth: 97.7%
[2]
  growth: 106%
[3]
  growth: 100%
[4]
  growth: 108%
[5]
  growth: 109%
[6]
  growth: 130%
[7]
  growth: 88.2%
[8]
  growth: 103%
[9]
  growth: 88.6%
[10]
  growth: 117%

## O=C(/C=C/c1ccc(F)cc1)c1ccc(O)cc1
[1]
  growth: 95.6%
[2]
  growth: 105%
[3]
  growth: 121%
[4]
  growth: 107%
[5]
  growth: 103%
[6]
  growth: 109%
[7]
  growth: 90.1%
[8]
  growth: 92.2%
[9]
  growth: 95.2%
[10]
  growth: 112%

## NC(N)=Nc1ccc(Oc2cccc(NC(N)=Nc3ccc(I)cc3F)c2)cc1
[1]
  growth: 77.4%
[2]
  growth: 88.2%
[3]
  growth: 80.4%
[4]
  growth: 76.4%
[5]
  growth: 65.9%
[6]
  growth: 39%
[7]
  growth: 66.8%
[8]
  growth: 68.7%
[9]
  growth: 86.4%
[10]
  growth: 48.9%

## C=C1CC[C@@H]2[C@]3(C)COC(c4ccccc4)O[C@@H]3CC[C@@]2(C)[C@@H]1C/C=C1/C(=O)OC[C@H]1O (stereo not given in full)
[1]
  growth: 96.8%
[2]
  growth: 96.1%
[3]
  growth: 97.1%
[4]
  growth: 110%
[5]
  growth: 99.8%
[6]
  growth: 105%
[7]
  growth: 63.5%
[8]
  growth: 92.6%
[9]
  growth: 111%
[10]
  growth: 108%

## O=S(=O)(NCCCNc1nccc(-n2cnc3ccccc32)n1)c1ccc(C(F)(F)F)cc1
[1]
  growth: 91.3%
[2]
  growth: 77.8%
[3]
  growth: 103%
[4]
  growth: 87.1%
[5]
  growth: 89.8%
[6]
  growth: 80.2%
[7]
  growth: 70%
[8]
  growth: 86.3%
[9]
  growth: 91.2%
[10]
  growth: 96.4%

## O=C(NNc1nc2cc(F)cc(F)c2n2cccc12)c1cnccn1
[1]
  growth: 24.6%
[2]
  growth: 29.3%
[3]
  growth: 30.2%
[4]
  growth: 14.5%
[5]
  growth: 1.69% (active)
[6]
  growth: 26.1%
[7]
  growth: 0.755% (active)
[8]
  growth: 15%
[9]
  growth: 14.3%
[10]
  growth: 6.31% (active)

## CN1CCN(c2ccc(/C=N/n3cnc4oc(-c5ccccc5)cc4c3=N)cc2)CC1
[1]
  growth: 93.6%
[2]
  growth: 87.5%
[3]
  growth: 91.1%
[4]
  growth: 84.2%
[5]
  growth: 99.6%
[6]
  growth: 61.4%
[7]
  growth: 84.4%
[8]
  growth: 75.1%
[9]
  growth: 52.8%
[10]
  growth: 63.5%

## O=C1CCCc2nc(Nc3ccc(S(=O)(=O)Nc4ccc([N+](=O)[O-])cc4)cc3)ncc21
[1]
  growth: 102%
[2]
  growth: 109%
[3]
  growth: 106%
[4]
  growth: 111%
[5]
  growth: 103%
[6]
  growth: 121%
[7]
  growth: 87.7%
[8]
  growth: 104%
[9]
  growth: 99.9%
[10]
  growth: 121%

## CC1=NC2=NC(=O)/C(=C3/N=C(C)C=C(c4ccccc4)N3N)NN2C(c2ccccc2)=C1
[1]
  growth: 106%
[2]
  growth: 88.3%
[3]
  growth: 103%
[4]
  growth: 94.3%
[5]
  growth: 111%
[6]
  growth: 100%
[7]
  growth: 97.9%
[8]
  growth: 109%
[9]
  growth: 108%
[10]
  growth: 114%

## CC(=O)c1nnn(-c2c(C(=O)n3nc(C)cc3C)sc(=S)n2-c2ccccc2)c1C
[1]
  growth: 106%
[2]
  growth: 95.7%
[3]
  growth: 107%
[4]
  growth: 107%
[5]
  growth: 113%
[6]
  growth: 113%
[7]
  growth: 99.8%
[8]
  growth: 103%
[9]
  growth: 111%
[10]
  growth: 108%

## O=C(NCCN1CCCC1)c1ccc(-c2nc3ccc4[nH]ncc4c3c3c2CCCC3)cc1
[1]
  growth: -14.8% (active)
[2]
  growth: 13.6%
[3]
  growth: 3.73% (active)
[4]
  growth: 15.8%
[5]
  growth: -5.93% (active)
[6]
  growth: -15.4% (active)
[7]
  growth: -29.2% (active)
[8]
  growth: 6.08% (active)
[9]
  growth: 6.43% (active)
[10]
  growth: -14.8% (active)

## O=C(CNc1nc(-c2cccc([N+](=O)[O-])c2)cs1)Nc1cccc([N+](=O)[O-])c1
[1]
  growth: -29.7% (active)
[2]
  growth: -35.9% (active)
[3]
  growth: 58.9%
[4]
  growth: 17.3%
[5]
  growth: -15.7% (active)
[6]
  growth: -39.4% (active)
[7]
  growth: -36.2% (active)
[8]
  growth: -19% (active)
[9]
  growth: -13.6% (active)
[10]
  growth: -30.8% (active)
